Nine molecules from PubChem BioAssay (Tox21) can be followed below.

Assay [1] can be described thus: qHTS assay to test for compound auto fluorescence at 535 nm (green) in HEK293 cells (AID 720680).
Assay [2] is described as follows: qHTS assay to test for compound auto fluorescence at 460 nm (blue) in HEK293 cell free culture (AID 720681). The essentials: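 Blue fluorescence (Ex 405/Em 460 nm, triamterene-equivalent) was read immediately after pin transfer of compound or DMSO into medium (DMEM, 10% FBS) without cells.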
A general note: Quantitative high-throughput screening tests each substance at several concentrations.

Assay [3] is described as follows: qHTS assay to test for compound auto fluorescence at 535 nm (green) in HEK293 cell free culture (AID 720682). In outline: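 Intrinsic compound fluorescence is measured in culture medium containing 10% FBS, with excitation at 485 nm and detection at 535 nm, referenced to fluorescein.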
Assay [4] can be described thus: qHTS assay to test for compound auto fluorescence at 590 nm (red) in HEK293 cell free culture (AID 720683). In outline: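 Red-channel autofluorescence of compounds in culture medium (DMEM, 10% FBS), no cells, measured at 540/590 nm. Rose Bengal sodium is the reference fluorophore for equivalence.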
The nature of assay [5]: qHTS assay to test for compound auto fluorescence at 590 nm (red) in HepG2 cell free culture (AID 720684). In outline: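 Steps: dispense MEM/10% FBS medium, no cells; pin compound or DMSO vehicle; read red channel, Ex/Em 540/590 nm. Output given as Rose Bengal sodium equivalents.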
A short description of assay [6]: qHTS assay to test for compound auto fluorescence at 460 nm (blue) in HepG2 cell free culture (AID 720685). The essentials: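 Compound (23 nL) or DMSO pinned into cell-free MEM with 10% FBS; blue fluorescence read at 405/460 nm excitation/emission, expressed as auto-fluorescence equivalency to triamterene.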
Assay [7] can be described thus: qHTS assay to test for compound auto fluorescence at 535 nm (green) in HepG2 cell free culture (AID 720686).
The nature of assay [8]: qHTS assay to test for compound auto fluorescence at 460 nm (blue) in HepG2 cells (AID 720687). In outline: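 Blue-channel autofluorescence (Ex/Em 405/460 nm, triamterene-equivalent) was measured after 1 hr compound exposure at 37 C, 5% CO2. Cells were HepG2, plated overnight at 37 C in MEM plus 10% FBS.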
Assay [9] in a line: qHTS assay to identify small molecule antagonists of the glucocorticoid receptor (GR) signaling pathway - cell viability counter screen (AID 720693). Also: nearly all actives have a fitted effect of over 55% in size.
The nature of assay [10]: qHTS assay for identifying genotoxic compounds that show differential cytotoxicity against isogenic chicken DT40 cell lines with known DNA damage response pathways - wild type cell line (AID 743012). Also: nearly all actives have a fitted effect of over 60% in size. Also: potency is read from the fitted curve at half-maximal effect. In outline:
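Parental DNA repair-proficient DT40 cells, 300 per well, were pre-incubated ~0.5 h at 37 C/5% CO2, pin-dosed with compounds in DMSO, then incubated 40 h. Viability was read as CellTiter-Glo luminescence after 30 min at room temperature.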

The nature of assay [11]: qHTS assay for identifying genotoxic compounds that show differential cytotoxicity against isogenic chicken DT40 cell lines with known DNA damage response pathways - Rev3 mutant cell line (AID 743014). Also: nearly all actives have a fitted effect of over 55% in size. Also: potency is read from the fitted curve at half-maximal effect.
Assay [12] is described as follows: qHTS assay for identifying genotoxic compounds that show differential cytotoxicity against isogenic chicken DT40 cell lines with known DNA damage response pathways - Rad54/Ku70 mutant cell line (AID 743015). Also: nearly all actives have a fitted effect of over 60% in size.
Assay [13] is described as follows: qHTS assay to identify small molecule antagonists of the androgen receptor (AR) signaling pathway - cell viability counter screen (AID 743033; also: nearly all actives have a fitted effect of over 45% in size).
Assay [14] can be described thus: qHTS assay to identify small molecule antagonists of the androgen receptor (AR) signaling pathway using the MDA cell line - cell viability counter screen (AID 743041; also: nearly all actives have a fitted effect of over 45% in size). The essentials: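 Cells were plated at 3,000 per well and left 5 h. Compounds in DMSO were then pinned in, followed by R1881. After 16 h at 37C, CellTiter-Fluor fluorescence gave viability.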
The target in assay [15] is Androgen receptor (Homo sapiens) (UniProt P10275). As to the kind of experiment: qHTS assay to identify small molecule antagonists of the androgen receptor (AR) signaling pathway (AID 743035; active = well fitted inhibition curve with a large enough effect in the signal ratio in the repeat runs, not every such curve was filed as active; the % refers to the signal ratio). In outline: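 HEK293 cells stably carrying a UAS-driven beta-lactamase reporter (AR-UAS-bla GripTite) were plated for 4 h at 37C, then given compound and the agonist R1881 and incubated 16 h. Reporter activity was read by LiveBLAzer B/G FRET fluorescence after 2 h at room temperature.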
Androgen receptor (Homo sapiens), sequence (P10275 whole entry, looked up): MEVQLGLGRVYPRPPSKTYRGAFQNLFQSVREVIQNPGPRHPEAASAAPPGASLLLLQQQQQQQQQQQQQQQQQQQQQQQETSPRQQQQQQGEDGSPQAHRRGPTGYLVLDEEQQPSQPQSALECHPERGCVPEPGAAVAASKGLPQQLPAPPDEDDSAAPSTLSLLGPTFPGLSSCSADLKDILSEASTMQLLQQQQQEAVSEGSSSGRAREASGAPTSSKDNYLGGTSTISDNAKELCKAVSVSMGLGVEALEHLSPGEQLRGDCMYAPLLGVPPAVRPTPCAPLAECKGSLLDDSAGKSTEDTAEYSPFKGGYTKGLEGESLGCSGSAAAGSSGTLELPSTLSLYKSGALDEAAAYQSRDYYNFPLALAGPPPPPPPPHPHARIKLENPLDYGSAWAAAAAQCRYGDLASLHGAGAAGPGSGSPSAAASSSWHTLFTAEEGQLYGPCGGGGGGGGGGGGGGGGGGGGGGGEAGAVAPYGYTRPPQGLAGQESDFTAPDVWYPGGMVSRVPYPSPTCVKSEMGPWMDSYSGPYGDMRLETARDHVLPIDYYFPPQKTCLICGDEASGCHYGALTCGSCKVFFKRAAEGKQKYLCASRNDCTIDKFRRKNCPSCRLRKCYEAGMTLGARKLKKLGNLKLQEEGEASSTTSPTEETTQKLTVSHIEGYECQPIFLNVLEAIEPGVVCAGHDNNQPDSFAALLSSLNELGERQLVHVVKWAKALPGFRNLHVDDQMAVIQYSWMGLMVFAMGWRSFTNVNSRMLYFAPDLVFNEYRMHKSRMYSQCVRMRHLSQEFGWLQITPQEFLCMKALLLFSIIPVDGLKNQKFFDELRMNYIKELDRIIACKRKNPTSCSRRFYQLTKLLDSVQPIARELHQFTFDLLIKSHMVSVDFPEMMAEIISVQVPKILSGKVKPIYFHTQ

The target is the same in assay [16]. As to the kind of experiment: qHTS assay to identify small molecule agonists of the androgen receptor (AR) signaling pathway (AID 743036; active = well fitted activation curve with a large enough effect in the signal ratio in the repeat runs, with a control signal flat, not every such curve was filed as active; the % refers to the signal ratio). In outline:
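Agonist activity was scored by beta-lactamase reporter fluorescence in stably transfected HEK293 cells exposed to compounds for 16 h at 37C and 5% CO2. Substrate loading took 2 h at room temperature.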

Assay [17] has the same target. As to the kind of experiment: qHTS assay to identify small molecule agonists of the androgen receptor (AR) signaling pathway using the MDA cell line (AID 743040; also: nearly all actives have a fitted effect of over 20% in size). The essentials:
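Cells plated, 5 h at 37C/0% CO2; compound or DMSO pinned; 16 h at 37C; ONE-Glo added; luminescence measured after 30 min at room temperature. Reporter line: MDA-kb2 with MMTV-luciferase responsive to AR and GR.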

For assay [18] the target is unchanged. As to the kind of experiment: qHTS assay to identify small molecule antagonists of the androgen receptor (AR) signaling pathway using the MDA cell line (AID 743042; also: nearly all actives have a fitted effect of over 55% in size). In outline:
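Antagonist mode: compounds plus R1881 agonist added to MDA-kb2 AR-luc cells, incubated 16 h at 37C. Luciferase reporter luminescence quantified, with multiplexed CellTiter-Fluor readout for cell viability.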

Unmarked numbers belong to inactive results. Results filed as inconclusive are left out. The source made the active and inactive calls. Unless noted, calls follow the shape of the dose curve; as a rule, active = well fitted curve in the direction sought with a large enough effect in the repeat runs; inconclusive = weak or mixed curves; inactive = no such curve, though single readings can be large; an effect the other way counts as inactive or inconclusive.
% is scaled to controls: 0 for no effect and ±100 for the full control effect.

Regarding `CCC1Nc2cc(Cl)c(S(N)(=O)=O)cc2S(=O)(=O)N1` (stereo not drawn), the result in assay [1], in assay [2], in assay [3], in assay [4], in assay [5] and in assay [6] was inactive. Further, the molecule was classed as inactive in assay [7], in [8], in [13] and in assay [14]. Besides, the Potency entry in assay [9], in [10], in assay [11] and in assay [12] was “inactive” each time.
In the case of `CCCCCCCCCCCCCCCC(=O)NCCO`, the call in [1], in assay [2], in assay [3], in [4], in assay [5] and in [6] was inactive. In addition, the outcome in [7], in assay [8], in assay [13] and in assay [14] was inactive. The Potency result in [9], in [10], in assay [11] and in assay [12] was “inactive” each time.
Consider `CC1CCC(C(C)(C)S)C(=O)C1` (stereo not drawn), for which the molecule was classed as inactive in [1], in assay [2], in assay [3], in assay [4], in [5] and in [6]. The result in assay [7], in assay [8], in [13] and in assay [14] was inactive. The Potency result in assay [9], in assay [10], in assay [11] and in [12] was “inactive” throughout.
Take `NS(=O)(=O)c1cc2c(cc1Cl)NC(C(Cl)Cl)NS2(=O)=O` (stereo not drawn): the fluorescence, % of fluorescein in assay [1] was 0.0129% [at 18.6 µM]. The fluorescence, % of fluorescent control in assay [2] is -0.0271% [at 18.6 µM]; in assay [4] it was 0.0566% [at 18.6 µM]; in assay [6], -0.0397% [at 18.6 µM]; in assay [8] it was -0.0034% [at 18.6 µM]. Besides, in assay [3], the activity change is -0.0213% [at 18.6 µM]. The fluorescence, % of Rose Bengal in assay [5] is -0.224% [at 18.6 µM]. Besides, the fluorescence, % of fluorescein control in assay [7] is -0.0047% [at 18.6 µM]. Moreover, the Potency entry in [9], in assay [10] and in [12] was “inactive” each time. Further, the molecule was called inactive in assay [14].
As to `C[CH2][Ge]([Cl])([CH2]C)[CH2]C`, the molecule was classed as inactive in [1], in assay [2], in assay [3], in [4], in assay [5] and in [6]. Moreover, the outcome in assay [7], in assay [8], in assay [13] and in assay [14] was inactive. For the same molecule, the Potency entry in [9], in assay [11] and in [12] was “inactive” in each case.
As to `CCC(C)(C)C1CCC(=O)CC1`, the molecule was called inactive in assay [1], in assay [2], in assay [3], in [4], in assay [5] and in [6]. The molecule was classed as inactive in assay [7], in [8], in [13], in assay [16], in [17] and in [14]. In assay [18], the outcome was inactive. Further, the Potency entry in [9], in assay [10], in assay [12] and in [15] was “inactive” throughout.
Regarding `O=C1OC(=O)c2cc(Oc3ccc4c(c3)C(=O)OC4=O)ccc21`, the call in assay [1], in assay [2], in assay [3], in assay [4], in assay [5] and in assay [6] was inactive. For the same molecule, the call in [7], in assay [8], in assay [13], in [16], in [17] and in assay [18] was inactive. For the same molecule, the Potency result in assay [9], in assay [11], in assay [12] and in [15] was “inactive” throughout.
`CCC(=O)OCCC(C)CCC=C(C)C` (stereo not drawn): the result in [1], in [2], in assay [3], in assay [4], in assay [5] and in [6] was inactive. Also, the molecule was called inactive in assay [7], in assay [8], in assay [13] and in assay [14]. For the same molecule, the Potency result in assay [9] and in assay [10] was “inactive” throughout.
Consider `OC(CCN1CCCCC1)(c1ccccc1)c1ccccc1`, for which the molecule was classed as inactive in [1], in assay [2], in assay [3], in [4], in assay [5] and in assay [6]. Also, the molecule was called inactive in assay [7], in [8], in assay [13], in assay [16], in assay [17] and in assay [18]. Moreover, the Potency entry in assay [9] and in assay [15] was “inactive” in each case. Besides, the values for the Potency in assay [10] and in [11] were 13.3 µM (active) and 23.7 µM (active), respectively.
